# In article PMC7862700, “An all-to-all approach to the identification of sequence-specific readers for epigenetic DNA modifications on cytosine”:
# Legend:
# Assay in all cases: DAPPL (digital affinity profiling via proximity ligation, sequencing); 10 mM Tris-HCl pH 7.5, 50 mM NaCl, 1 mM DTT, 4% glycerol, room temperature, 30 min; GST-TFs on glutathione beads, 16-mer random dsDNA library, 0.1% formaldehyde crosslink after washing; high values mean tight binding
# FEV = target: T1, FEV (Homo sapiens, UniProt Q99581 1-238); conditions: protein: recombinant; tags: N-terminal GST; dsDNA, one strand shown
# T1 sequence: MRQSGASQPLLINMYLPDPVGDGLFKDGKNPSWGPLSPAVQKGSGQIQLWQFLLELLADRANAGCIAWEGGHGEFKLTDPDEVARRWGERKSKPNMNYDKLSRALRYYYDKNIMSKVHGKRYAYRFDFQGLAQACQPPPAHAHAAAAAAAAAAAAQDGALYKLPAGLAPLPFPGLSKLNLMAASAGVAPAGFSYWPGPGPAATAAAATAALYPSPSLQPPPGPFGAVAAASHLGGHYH
# Procedure, shortened: (§1)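 Beads coated with glutathione captured GST-fused human transcription factors that had been expressed in yeast, and the factors were then given DNA barcodes and pooled with a tag-only sample. The pools were incubated with 200 nmole of a random double-stranded 16-mer DNA library in Tris/NaCl/DTT/glycerol buffer for 30 min at room temperature, washed, crosslinked with 0.1% formaldehyde and proximity-ligated with BsaI/T4 ligase at 37 °C for 1 h. PCR amplification and Illumina NextSeq500 sequencing came last. Binding signal is each hexamer's read frequency for a factor divided by its frequency for the tag-only sample.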
# ETV5 = ETV5 (Homo sapiens, UniProt P41161 1-510); conditions: protein: recombinant; tags: N-terminal GST; dsDNA, one strand shown
# Procedure, shortened: as §1
# HSF1 = HSF1 (Homo sapiens, UniProt Q00613 1-529); conditions: protein: recombinant; tags: N-terminal GST; chain copies: 3; dsDNA, one strand shown
# Procedure, shortened: as §1
# SPIC = target: T2, SPIC (Homo sapiens, UniProt Q8N5J4 1-248); conditions: protein: recombinant; tags: N-terminal GST; dsDNA, one strand shown
# T2 sequence: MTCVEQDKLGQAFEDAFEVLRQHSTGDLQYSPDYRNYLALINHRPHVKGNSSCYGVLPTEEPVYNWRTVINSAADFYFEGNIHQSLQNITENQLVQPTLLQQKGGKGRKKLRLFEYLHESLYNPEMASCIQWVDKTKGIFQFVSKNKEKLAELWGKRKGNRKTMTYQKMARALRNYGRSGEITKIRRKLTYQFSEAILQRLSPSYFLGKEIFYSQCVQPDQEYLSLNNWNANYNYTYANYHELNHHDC
# Procedure, shortened: as §1
# ELF4 = ELF4 (Homo sapiens, UniProt Q99607 1-663); conditions: protein: recombinant; tags: N-terminal GST; dsDNA, one strand shown
# Procedure, shortened: as §1
# ELK4 = target: T3, ELK4 (Homo sapiens, UniProt P28324-2 1-405); conditions: protein: recombinant; tags: N-terminal GST; dsDNA, one strand shown
# T3 sequence: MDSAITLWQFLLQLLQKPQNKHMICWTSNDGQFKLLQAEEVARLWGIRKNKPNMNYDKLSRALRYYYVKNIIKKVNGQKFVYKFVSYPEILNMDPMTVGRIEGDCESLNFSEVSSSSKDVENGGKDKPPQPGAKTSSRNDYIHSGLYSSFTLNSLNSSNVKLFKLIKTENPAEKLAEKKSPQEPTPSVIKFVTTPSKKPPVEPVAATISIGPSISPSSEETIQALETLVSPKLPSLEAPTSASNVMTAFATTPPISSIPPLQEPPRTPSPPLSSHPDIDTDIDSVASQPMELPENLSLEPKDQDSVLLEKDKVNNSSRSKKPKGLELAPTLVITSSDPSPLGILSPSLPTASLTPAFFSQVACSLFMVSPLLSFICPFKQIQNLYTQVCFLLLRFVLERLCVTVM
# Procedure, shortened: as §1
# ETV2 = target: T4, ETV2 (Homo sapiens, UniProt O00321 1-342); conditions: protein: recombinant; tags: N-terminal GST; dsDNA, one strand shown
# T4 sequence: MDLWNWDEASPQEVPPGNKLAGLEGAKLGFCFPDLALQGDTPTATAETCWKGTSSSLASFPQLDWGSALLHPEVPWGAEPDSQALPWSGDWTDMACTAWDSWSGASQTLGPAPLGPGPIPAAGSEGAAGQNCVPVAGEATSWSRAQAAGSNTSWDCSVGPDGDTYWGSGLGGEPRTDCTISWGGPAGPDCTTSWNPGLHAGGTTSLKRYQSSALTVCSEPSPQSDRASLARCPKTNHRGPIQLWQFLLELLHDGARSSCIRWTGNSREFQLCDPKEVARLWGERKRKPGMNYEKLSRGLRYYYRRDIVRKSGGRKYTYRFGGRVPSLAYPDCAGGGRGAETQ
# Procedure, shortened: as §1
# ELF3 = target: T5, ELF3 (Homo sapiens, UniProt P78545 1-371); conditions: protein: recombinant; tags: N-terminal GST; dsDNA, one strand shown
# T5 sequence: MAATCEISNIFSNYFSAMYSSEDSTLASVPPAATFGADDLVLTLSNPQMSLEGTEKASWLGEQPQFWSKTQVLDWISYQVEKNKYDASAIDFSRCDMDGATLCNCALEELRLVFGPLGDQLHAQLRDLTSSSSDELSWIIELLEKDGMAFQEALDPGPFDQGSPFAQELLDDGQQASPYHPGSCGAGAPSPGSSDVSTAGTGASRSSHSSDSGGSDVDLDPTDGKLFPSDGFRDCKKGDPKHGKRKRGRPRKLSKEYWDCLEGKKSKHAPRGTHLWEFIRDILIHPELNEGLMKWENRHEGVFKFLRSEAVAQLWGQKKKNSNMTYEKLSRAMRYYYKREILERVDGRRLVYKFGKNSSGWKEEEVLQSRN
# Procedure, shortened: as §1
# CRX = CRX (Homo sapiens, UniProt O43186 1-299); conditions: protein: recombinant; tags: N-terminal GST; dsDNA, one strand shown
# Procedure, shortened: as §1
# ETV1 = ETV1 (Homo sapiens, UniProt P50549 1-477); conditions: protein: recombinant; tags: N-terminal GST; dsDNA, one strand shown
# Procedure, shortened: as §1
# Sequence of ETV1 (P50549 whole entry): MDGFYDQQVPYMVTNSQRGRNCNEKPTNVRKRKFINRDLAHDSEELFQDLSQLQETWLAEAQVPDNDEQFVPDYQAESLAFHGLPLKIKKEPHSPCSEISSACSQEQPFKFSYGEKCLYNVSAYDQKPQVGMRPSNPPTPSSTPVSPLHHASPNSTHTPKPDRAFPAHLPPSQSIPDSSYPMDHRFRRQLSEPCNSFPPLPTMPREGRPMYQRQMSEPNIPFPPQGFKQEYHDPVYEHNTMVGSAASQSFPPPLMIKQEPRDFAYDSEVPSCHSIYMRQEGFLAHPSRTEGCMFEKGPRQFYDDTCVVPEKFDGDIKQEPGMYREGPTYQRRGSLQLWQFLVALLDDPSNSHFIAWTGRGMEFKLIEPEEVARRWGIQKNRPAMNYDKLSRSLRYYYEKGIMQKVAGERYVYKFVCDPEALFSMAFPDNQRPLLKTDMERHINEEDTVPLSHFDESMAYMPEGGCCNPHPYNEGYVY
# Sequence of HSF1 (Q00613 whole entry): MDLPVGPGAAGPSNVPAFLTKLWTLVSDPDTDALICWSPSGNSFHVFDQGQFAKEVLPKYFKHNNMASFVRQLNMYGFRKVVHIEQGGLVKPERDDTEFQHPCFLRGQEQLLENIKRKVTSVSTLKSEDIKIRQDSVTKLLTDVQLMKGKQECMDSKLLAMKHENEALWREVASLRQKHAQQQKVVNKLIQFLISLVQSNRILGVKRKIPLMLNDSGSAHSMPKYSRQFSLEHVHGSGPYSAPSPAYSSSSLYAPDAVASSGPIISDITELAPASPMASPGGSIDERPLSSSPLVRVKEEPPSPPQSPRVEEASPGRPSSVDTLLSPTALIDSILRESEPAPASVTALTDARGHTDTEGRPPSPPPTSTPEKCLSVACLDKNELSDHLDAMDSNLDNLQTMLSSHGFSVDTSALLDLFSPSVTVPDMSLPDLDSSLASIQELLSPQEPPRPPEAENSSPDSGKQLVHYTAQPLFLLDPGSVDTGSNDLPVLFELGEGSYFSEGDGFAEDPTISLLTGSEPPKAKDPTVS
# Sequence of ELF4 (Q99607 whole entry): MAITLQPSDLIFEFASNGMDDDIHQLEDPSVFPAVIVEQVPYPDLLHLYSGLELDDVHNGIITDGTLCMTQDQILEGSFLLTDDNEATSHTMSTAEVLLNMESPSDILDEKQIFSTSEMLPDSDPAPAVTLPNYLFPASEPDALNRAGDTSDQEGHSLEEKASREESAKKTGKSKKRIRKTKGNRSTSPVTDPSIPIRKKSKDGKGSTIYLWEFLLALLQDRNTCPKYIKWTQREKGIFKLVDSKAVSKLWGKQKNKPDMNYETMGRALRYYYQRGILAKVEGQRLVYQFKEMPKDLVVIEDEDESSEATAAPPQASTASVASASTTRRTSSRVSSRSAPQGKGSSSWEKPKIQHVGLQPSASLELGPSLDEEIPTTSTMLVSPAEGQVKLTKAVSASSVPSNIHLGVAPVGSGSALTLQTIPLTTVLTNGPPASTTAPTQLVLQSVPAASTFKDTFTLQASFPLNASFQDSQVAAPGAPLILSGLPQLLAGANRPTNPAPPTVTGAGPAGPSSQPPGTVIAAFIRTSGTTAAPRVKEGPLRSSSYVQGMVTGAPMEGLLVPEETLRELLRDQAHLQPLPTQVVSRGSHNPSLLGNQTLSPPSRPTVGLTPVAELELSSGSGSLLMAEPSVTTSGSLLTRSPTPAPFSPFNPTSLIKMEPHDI
# Sequence of ETV5 (P41161 whole entry): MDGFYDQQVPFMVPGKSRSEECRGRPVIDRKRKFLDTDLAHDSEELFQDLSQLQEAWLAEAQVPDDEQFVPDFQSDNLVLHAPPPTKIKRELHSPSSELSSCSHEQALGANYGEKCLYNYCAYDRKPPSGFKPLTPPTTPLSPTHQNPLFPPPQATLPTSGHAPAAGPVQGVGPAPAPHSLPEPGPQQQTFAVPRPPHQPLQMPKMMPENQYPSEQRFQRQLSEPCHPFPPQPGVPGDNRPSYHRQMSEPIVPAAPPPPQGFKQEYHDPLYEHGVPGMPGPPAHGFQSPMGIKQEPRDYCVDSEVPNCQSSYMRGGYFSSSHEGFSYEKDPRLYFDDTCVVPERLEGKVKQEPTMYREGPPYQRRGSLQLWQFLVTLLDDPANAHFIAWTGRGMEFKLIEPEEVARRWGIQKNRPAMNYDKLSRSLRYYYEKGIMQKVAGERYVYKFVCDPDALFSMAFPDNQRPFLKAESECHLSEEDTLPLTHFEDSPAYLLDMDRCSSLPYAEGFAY
# Sequence of CRX (O43186 whole entry): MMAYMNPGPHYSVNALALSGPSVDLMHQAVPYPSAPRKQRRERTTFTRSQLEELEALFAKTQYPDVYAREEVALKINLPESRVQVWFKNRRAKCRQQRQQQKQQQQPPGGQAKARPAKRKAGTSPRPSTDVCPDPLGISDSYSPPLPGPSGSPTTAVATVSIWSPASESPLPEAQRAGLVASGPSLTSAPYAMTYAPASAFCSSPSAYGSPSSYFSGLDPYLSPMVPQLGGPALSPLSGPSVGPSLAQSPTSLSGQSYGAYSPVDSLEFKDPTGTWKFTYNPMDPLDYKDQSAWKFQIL
sequence,measurement,setting,value
AAACAA,binding signal,FEV,"1.28 fold enrichment (6-mer frequency, TF over GST control)"
same,binding signal,ETV5,"1.28 fold enrichment (6-mer frequency, TF over GST control)"
same,binding signal,HSF1,"1.23 fold enrichment (6-mer frequency, TF over GST control)"
same,binding signal,SPIC,"1.33 fold enrichment (6-mer frequency, TF over GST control)"
same,binding signal,ELF4,"1.31 fold enrichment (6-mer frequency, TF over GST control)"
same,binding signal,ELK4,"1.28 fold enrichment (6-mer frequency, TF over GST control)"
same,binding signal,ETV2,"1.31 fold enrichment (6-mer frequency, TF over GST control)"
same,binding signal,ELF3,"1.49 fold enrichment (6-mer frequency, TF over GST control)"
same,binding signal,CRX,"1.06 fold enrichment (6-mer frequency, TF over GST control)"
same,binding signal,ETV1,"1.32 fold enrichment (6-mer frequency, TF over GST control)"
